Source: PubChem (several laboratories)
An excerpt weighted towards active compounds, which were near 5.4% of everything screened.
Calb FLC: C. albicans growth modulation with fluconazole; C. albicans CaCi-2 (fluconazole-resistant clinical isolate) + fluconazole, Alamar Blue growth, 48 h; growth inhibition, % (no concentration beside the values); 300,000 tested, 0.57% active; AID 1979;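 active = growth inhibition above about 58% in most replicates, limit read from the data, passing the limit was not always enough; inconclusive = exactly half the replicates above a set limit; inactive = most replicates below a set limit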;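 note: all wells also contain fluconazole at 8 µg/ml as a sub-toxic cotreatment; 0% = median of DMSO wells and 100% = median of geldanamycin control wells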
SKKanGAS inh: inhibitors of SKKanGAS S. pyogenes growth in kanamycin (SK-promoter or general growth effect); inhibition, % at 7.5 µM; 300,000 tested, 1.3% active; BacTiter-Glo, 6 h;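 active = mean replicate score, as percent of positive control median, at least 50; inconclusive = mean below 50 but one replicate at or above 50; inactive = mean and every replicate below 50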;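 note: strain carries kanamycin resistance gene driven by streptokinase promoter and grows in 40 µg/ml kanamycin; loss of luminescence reflects streptokinase promoter inhibition or plain growth inhibition; 0% = median of DMSO wells and 100% = positive control at its reference dose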
MPTP block: blocks calcium-induced mitochondrial swelling; isolated mouse mitochondria, Ca2+ swelling absorbance, 30 min; inhibition, % at 10 µM; 360,000 tested, 1.4% active; AID 602449;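 active = inhibition of 50% or more, scaled per plate between neutral and stimulator controls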;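 note: 0% = DMSO wells given calcium and 100% = 1 mM EGTA wells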
CSC inhib: blocks cancer stem cells. cancer stem cell-like cells viability, luminescence. inhibition, % at 7.5 µM. 300,000 tested, 1.1% active; in the data active = inhibition above about 75%; inconclusive = no clear call, values can overlap the other calls; tested in HMLE shEcad cells
Beta cell apopt: blocks beta cell apoptosis. INS-1E cytokine-induced death, ATP luminescence, 48 h; percent of positive-control rescue, neutral wells zero. 300,000 tested, 0.8% active. protection from apoptosis, % (test concentration not listed);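 active = Every replicate reaches about 75%, or at least half do and their mean reaches it too, limit read from the data; inconclusive = At least half of replicates reach the limit but their mean does not; inactive = Under half of replicates reach the limit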;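 note: 0% = cytokine-treated negative control wells and 100% = positive control rescue; higher means more ATP so stronger rescue from cytokine killing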
Mdm2 MdmX PPI: human Mdm2/MdmX binding inhibition. 330,000 tested, 3% active. SaOS-2 split-luciferase Mdm2/MdmX complementation, luminescence. inhibition, % at 8 µM;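 active = inhibition of at least 50% at 8 µM in the primary screen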
Target sequence (O15151 whole entry, looked up): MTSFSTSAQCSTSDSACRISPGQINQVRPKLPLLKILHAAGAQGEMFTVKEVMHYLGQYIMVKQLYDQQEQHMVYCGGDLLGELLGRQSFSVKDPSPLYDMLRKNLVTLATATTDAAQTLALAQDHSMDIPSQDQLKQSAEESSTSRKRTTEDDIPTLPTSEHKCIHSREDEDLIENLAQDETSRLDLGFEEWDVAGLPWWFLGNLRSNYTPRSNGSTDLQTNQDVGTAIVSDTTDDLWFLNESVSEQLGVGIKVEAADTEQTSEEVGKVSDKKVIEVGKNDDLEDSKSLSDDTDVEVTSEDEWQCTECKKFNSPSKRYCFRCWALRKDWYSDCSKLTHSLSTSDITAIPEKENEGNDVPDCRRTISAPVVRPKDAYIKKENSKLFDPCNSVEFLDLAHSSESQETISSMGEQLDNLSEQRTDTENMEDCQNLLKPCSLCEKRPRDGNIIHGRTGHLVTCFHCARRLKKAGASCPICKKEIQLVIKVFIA
Target sequence (Q00987 whole entry, looked up): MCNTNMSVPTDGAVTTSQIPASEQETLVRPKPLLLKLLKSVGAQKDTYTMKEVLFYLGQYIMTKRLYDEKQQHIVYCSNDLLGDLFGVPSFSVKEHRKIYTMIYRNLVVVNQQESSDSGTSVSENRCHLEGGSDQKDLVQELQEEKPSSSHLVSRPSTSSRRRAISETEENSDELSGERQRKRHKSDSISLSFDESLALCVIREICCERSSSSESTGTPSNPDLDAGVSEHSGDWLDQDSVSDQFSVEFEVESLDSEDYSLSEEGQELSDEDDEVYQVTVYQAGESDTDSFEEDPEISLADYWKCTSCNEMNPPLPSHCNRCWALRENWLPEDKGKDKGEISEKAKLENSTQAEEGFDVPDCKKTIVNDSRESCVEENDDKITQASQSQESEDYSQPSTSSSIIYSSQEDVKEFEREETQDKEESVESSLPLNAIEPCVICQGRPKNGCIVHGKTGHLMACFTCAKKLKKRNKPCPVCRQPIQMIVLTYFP
Mdm2 MdmX conf: human Mdm2/MdmX binding inhibition, confirmed; AID 489028; shares compounds with Mdm2 MdmX PPI; luminescent assay; inhibition, % at 8 µM; 10,000 tested, 55% active; in the data active = inhibition above about 40%
Full FLuc ctr: counter-screen for Mdm2/MdmX inhibitors: full-length luciferase. SaOS-2 full-length luciferase counterscreen, luminescence. shares compounds with Mdm2 MdmX PPI. 6,200 tested, 77% active. inhibition, % at 8 µM;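 active = mean inhibition at 8 µM reaching about 37%, which flags the compound as non-specific, limit read from the data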;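 note: p53-null SaOS-2 cells with luciferase driven by a doxycycline-inducible promoter; compound on cells about two nights before reading with doxycycline added after day one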
Active calls of the source: *; ? = inconclusive; . = not tested or not shown; + = active, no number.

SMILES	Calb FLC	SKKanGAS inh	MPTP block	CSC inhib	Beta cell apopt	Mdm2 MdmX PPI	Mdm2 MdmX conf	others
Cc1ccc(-n2ncc3c2CCCC3NC(=O)CCN2CCCC2=O)cc1C (configuration not stated)	-7	0	-2	-8	-2	11	.
CCN(CC)C(=O)C1CCN(Cc2ccc(OCc3ccccc3)cc2)CC1	-25	4	1	17	-5	-10	.
CCOC(=O)C(CC)(CC)C(=O)/C=C/c1cccc(Br)c1	5	6	0	-7	8	97*	66*	Full FLuc ctr=29
O=[N+]([O-])c1ccc(/C=N/Nc2nc(N3CCOCC3)nc(N3CCOCC3)n2)cc1	-3	-1	-1	-7	-2	15	.
COc1cc2oc(=O)cc(-c3cccc(-c4cccc(C)c4)c3)c2c(OC)c1OC	.	.	0	.	.	62*	18
O=C(/C=C/c1c(F)cccc1Cl)c1ccc(O)cc1	-4	18	37	67*	4	100*	97*	Full FLuc ctr=32
CCOc1ccc(-c2nnc(N3CCCCC3)c3ccccc23)cc1	-17	1	8	23	10	62*	-2
COc1ccccc1C(C[N+](=O)[O-])c1c(N)n(C)c(=O)n(C)c1=O (configuration not stated)	39*	-5	2	55	39	55*	57*	Full FLuc ctr=49*
Cc1sc2ncnc(N3CCC(C(=O)Nc4ccccc4C(C)(C)C)CC3)c2c1C	-2	10	1	-5	3	51*	60*	Full FLuc ctr=28
Cc1nc(Nc2ccncc2)c2oc3ccccc3c2n1	-1	-6	-2	-2	47	73*	55*	Full FLuc ctr=47*
CCc1nn(CC(=O)NC2CCN(Cc3ccccc3)CC2)c(=O)c2cc3cc(F)ccc3n12	-2	6	-2	5	3	58*	20
COc1cccc(-c2cc3nc(NCc4cccnc4)n(C)c(=O)c3s2)c1	.	.	2	.	.	.	.
CC1CCc2cc(F)ccc2N1C(=O)CSc1nnc2c(n1)[nH]c1ccc(F)cc12 (configuration not stated)	0	20	14	46	41	84*	24
NCCCn1c(C(=O)c2cc(Cl)c(N)c(Cl)c2)c2ccc([N+](=O)[O-])cc2[n+]1[O-]	61	63*	0	51	87*	66*	54*	Full FLuc ctr=63*
O=C(N/N=C/c1ccncc1)c1cccc([N+](=O)[O-])c1	0	-4	.	-5	2	-31	.
CCC(C)(C)NC(=O)C1CC(=O)N(CCc2ccc(F)cc2)C1 (configuration not stated)	0	-4	1	-8	-4	21	.
O=C(c1ccccc1)c1nn(-c2ccccc2)c(=O)cc1C(F)(F)F	4	-1	1	4	.	44	.
COc1ccc2cc(C)c(SCC(=O)Nc3cc(C)on3)nc2c1	1	1	3	.	.	50	10
COC(=O)C1=C(CN2CCCc3ccccc32)NC(=O)NC1c1ccc(F)cc1 (configuration not stated)	0	20	0	-1	-4	70*	72*	Full FLuc ctr=38*
O=C(NCCN1CCCC1)c1ccc(Cn2c(=S)[nH]c3cc4c(cc3c2=O)OCO4)cc1	0	-5	-1	-4	2	-3	.
C=C(C)COc1ccc(-c2n[nH]c(C)c2-c2ccc(OC)cc2)c(O)c1	-3	61*	-2	+	29	61*	49*	Full FLuc ctr=71*
CN1CCN(c2ccc(Cl)cc2NC(=O)/C=C/c2ccc(F)cc2)CC1	4	-8	2	6	2	52*	14
COc1cccc(/C=N\NC(=O)c2ccc(Cn3cc(Br)c([N+](=O)[O-])n3)o2)c1O	102*	10	-2	-8	96*	59*	74*	Full FLuc ctr=43*
O=C1c2ccccc2C(=O)C2OC12 (configuration not stated)	3	21	.	49	-49	72*	31	Full FLuc ctr=44*
CCOC(=O)c1cnc(N2CCN(C(=O)OCC)CC2)[nH]c1=O	18	-7	-2	22	-2	0	.
SMILES	Calb FLC	SKKanGAS inh	MPTP block	CSC inhib	Beta cell apopt	Mdm2 MdmX PPI	Mdm2 MdmX conf	others
COc1ccc(Cn2c(SCc3ccc(C)cc3)nc3cc(OC)c(OC)cc3c2=N)cc1Cl	22	102*	8	103*	110*	94*	100*	Full FLuc ctr=51*
O=C(O)c1sccc1S(=O)(=O)N1CCOCC1	.	.	-1	-14	-11	-25	.
CC(C)(C)OC(=O)N[C@@H](Cc1ccccc1)c1nnc(S(=O)(=O)Cc2ccccc2)o1	.	.	.	131*	49	100*	70*	Full FLuc ctr=0
O=[N+]([O-])c1ccc(O)c(/C=N/n2cnnc2)c1	4	-7	4	.	-3	-5	.
O=C(NC1CCCCC1)C(c1cccnc1)N(C(=O)CCl)c1cccc(Cl)c1 (configuration not stated)	-2	2	5	31	0	100*	100*	Full FLuc ctr=53*
CC(=O)Nc1ccc(S(=O)(=O)N2c3ccccc3C(C)=CC2(C)C)cc1	-11	1	0	47	22	74*	60*	Full FLuc ctr=94*
Cc1ccc2nc(NC(=O)CSc3nncc(=O)n3N)sc2c1	-11	-6	-1	-12	-2	1	.
CCCCCCCc1c(C)nc(N2CCOCC2)[nH]c1=O	-20	-3	1	1	-4	9	.
CC1(C)CC(=O)c2sc(NC(=O)CCS(=O)(=O)c3ccccc3)nc2C1	18	-2	-1	27	-25	71*	26
CCOC(=O)C1=C(C)N=c2s/c(=C3/C(=O)Nc4ccccc43)c(=O)n2C1c1ccc(C)cc1 (configuration not stated)	-1	24	-1	3	0	70*	13
COc1ccc(CCNc2cc(C)nc3c(-c4ccccc4)cnn23)cc1OC	2	30	-1	.	.	68*	32
OCCNCc1cc(Br)ccc1OCc1ccc(Cl)cc1	-20	3	4	.	4	33	.
